# Source: ChEMBL document CHEMBL4513141, “CO-ADD screening of NIH (USA) - Clinical Collection” (2021)
# Measured potencies and affinities stand elsewhere.
# Tested on: Candida albicans
# Conditions: 20 µM
row,SMILES,Inhibition
1,O=c1cnn([C@@H]2O[C@H](CO)[C@@H](O)[C@H]2O)c(=O)[nH]1 [6-AZAURIDINE],7.12%
2,CC[C@]1(O)C[C@@H]2CN(CCc3c([nH]c4ccccc34)[C@@](C(=O)OC)(c3cc4c(cc3OC)N(C=O)[C@H]3[C@@](O)(C(=O)OC)[C@H](OC(C)=O)[C@]5(CC)C=CCN6CC[C@]43[C@@H]65)C2)C1.O=S(=O)(O)O,2.01%
3,COC(=O)C1=C(C)NC(C)=C(C(=O)OCC(C)C)C1c1ccccc1[N+](=O)[O-] (stereo not given) [NISOLDIPINE],6.12%
4,Cc1ccc(-c2cc(C(F)(F)F)nn2-c2ccc(S(N)(=O)=O)cc2)cc1 [CELECOXIB],2.46%
5,CCCNC(C)C(=O)Nc1ccccc1C.Cl (stereo not given) [PRILOCAINE HYDROCHLORIDE],2.91%
6,Cc1ccc(S(=O)(=O)NC(=O)NN2CCCCCC2)cc1 [TOLAZAMIDE],-0.09%
7,CC(C)(C)NCC(O)c1ccc(O)c(CO)c1.CC(C)(C)NCC(O)c1ccc(O)c(CO)c1.O=S(=O)(O)O (stereo not given) [ALBUTEROL SULFATE],3.1%
8,Cl.Clc1ccc2nsnc2c1NC1=NCCN1 [TIZANIDINE HYDROCHLORIDE],3.84%
9,COc1ccc(Cl)cc1C(=O)NCCc1ccc(S(=O)(=O)NC(=O)NC2CCCCC2)cc1 [GLYBURIDE],-0.39%

# Tested on: Cryptococcus neoformans
# Conditions: Concentration 20 uM; ASSAY_TEST Inhibition of Fungal Growth; detection method Resazurin; Absorption (OD600-OD570); plate type 384well; NBS; CORNING #3640
row,SMILES,Inhibition
1,CC(C)[N+](C)(CCOC(=O)C1c2ccccc2Oc2ccccc21)C(C)C.[Br-] [PROPANTHELINE BROMIDE],-1.43%
2,CCC(C)(C)C(=O)O[C@H]1C[C@@H](C)C=C2C=C[C@H](C)[C@H](CC[C@@H]3C[C@@H](O)CC(=O)O3)[C@H]21 [SIMVASTATIN],3.41%
3,Cc1nccn1CC1CCc2c(c3ccccc3n2C)C1=O (stereo not given) [ONDANSETRON],-0.32%
4,COC(=O)C1=C(C)NC(C)=C(C(=O)OC(C)C)C1c1cccc2nonc12 (stereo not given) [ISRADIPINE],-5.25%
5,Nc1ccn([C@H]2CC[C@@H](CO)O2)c(=O)n1 [ZALCITABINE],-0.26%
6,Nc1ncnc2c1ncn2[C@@H]1O[C@H](CO)[C@@H](O)[C@@H]1O [VIDARABINE],1.72%
7,COc1ccccc1OCC(O)COC(N)=O (stereo not given) [METHOCARBAMOL],-8.85%
8,CN1CCCC(n2nc(Cc3ccc(Cl)cc3)c3ccccc3c2=O)CC1.Cl (stereo not given) [AZELASTINE HYDROCHLORIDE],4.19%
9,CCCc1cc(=O)[nH]c(=S)[nH]1 [PROPYLTHIOURACIL],-1.39%
10,O=C1c2c(O)cc(O)cc2O[C@H](c2ccc(O)c(O)c2)[C@@H]1O,-8.67%
11,CCOC(=O)C1(CCCCCCOc2ccc(Cl)cc2)CO1 (stereo not drawn) [rac-ETOMOXIR],-1.88%
12,CCCC(=O)Nc1ccc(OCC(O)CNC(C)C)c(C(C)=O)c1.Cl (stereo not given) [ACEBUTOLOL HYDROCHLORIDE],-1.83%
13,CN[C@@H]1[C@H](O)[C@H](NC)[C@H]2O[C@@]3(O)C(=O)C[C@@H](C)O[C@H]3O[C@@H]2[C@H]1O.Cl.Cl.Cl.O.O.O,-1.83%
14,CC1(C)O[C@@H]2C[C@H]3[C@@H]4C[C@H](F)C5=CC(=O)C=C[C@]5(C)[C@@]4(F)[C@@H](O)C[C@]3(C)[C@]2(C(=O)CO)O1 [FLUOCINOLONE ACETONIDE],6.47%
15,COc1ccc(-c2oc3c(CC=C(C)C)c(O[C@@H]4O[C@H](CO)[C@@H](O)[C@H](O)[C@H]4O)cc(O)c3c(=O)c2O[C@@H]2O[C@@H](C)[C@H](O)[C@@H](O)[C@H]2O)cc1 [ICARIIN],0.11%
16,CNCC[C@@H](Oc1ccccc1C)c1ccccc1.Cl [ATOMOXETINE HYDROCHLORIDE],5.55%
17,CC(CCCCC(=O)Nc1ccc(C(F)(F)F)cc1)NCCc1c[nH]cn1.O=C(O)/C=C\C(=O)O.O=C(O)/C=C\C(=O)O (stereo not given),-4.87%
18,CN(C)CCCN1c2ccccc2CCc2ccccc21.Cl [IMIPRAMINE HYDROCHLORIDE],0.01%
19,CCCc1nc(C)c2c(O)nc(-c3cc(S(=O)(=O)N4CCN(CC)CC4)ccc3OCC)nn12.O=C(O)CC(O)(CC(=O)O)C(=O)O,-15.39%
20,NS(=O)(=O)c1cc2c(cc1Cl)NCNS2(=O)=O [HYDROCHLOROTHIAZIDE],-7.59%
21,O=c1c(-c2ccccc2)c1-c1ccccc1 [DIPHENCYPRONE],10.54%
